# Reference: the supplement of paper PMC11732987, “Enantioselective OTUD7B fragment discovery through chemoproteomics screening and high-throughput optimisation” (Communications Chemistry, 2025)
# Unmarked numbers belong to inactive results.
# Tests used:
# Assay in all cases: log2 ratio of Biotin-Ahx-Ub-VS probe labelling (fragment/DMSO); higher = less target engagement (more negative = stronger competition), active = hit call of the paper (q ≤ 0.05, log2 ratio ≤ -1)
# Details in all cases: compound concentration: 200 uM; treatment time: 3 h
# USP19 = molecular target: T1, USP19 (UniProt O94966)
# T1 sequence (whole entry): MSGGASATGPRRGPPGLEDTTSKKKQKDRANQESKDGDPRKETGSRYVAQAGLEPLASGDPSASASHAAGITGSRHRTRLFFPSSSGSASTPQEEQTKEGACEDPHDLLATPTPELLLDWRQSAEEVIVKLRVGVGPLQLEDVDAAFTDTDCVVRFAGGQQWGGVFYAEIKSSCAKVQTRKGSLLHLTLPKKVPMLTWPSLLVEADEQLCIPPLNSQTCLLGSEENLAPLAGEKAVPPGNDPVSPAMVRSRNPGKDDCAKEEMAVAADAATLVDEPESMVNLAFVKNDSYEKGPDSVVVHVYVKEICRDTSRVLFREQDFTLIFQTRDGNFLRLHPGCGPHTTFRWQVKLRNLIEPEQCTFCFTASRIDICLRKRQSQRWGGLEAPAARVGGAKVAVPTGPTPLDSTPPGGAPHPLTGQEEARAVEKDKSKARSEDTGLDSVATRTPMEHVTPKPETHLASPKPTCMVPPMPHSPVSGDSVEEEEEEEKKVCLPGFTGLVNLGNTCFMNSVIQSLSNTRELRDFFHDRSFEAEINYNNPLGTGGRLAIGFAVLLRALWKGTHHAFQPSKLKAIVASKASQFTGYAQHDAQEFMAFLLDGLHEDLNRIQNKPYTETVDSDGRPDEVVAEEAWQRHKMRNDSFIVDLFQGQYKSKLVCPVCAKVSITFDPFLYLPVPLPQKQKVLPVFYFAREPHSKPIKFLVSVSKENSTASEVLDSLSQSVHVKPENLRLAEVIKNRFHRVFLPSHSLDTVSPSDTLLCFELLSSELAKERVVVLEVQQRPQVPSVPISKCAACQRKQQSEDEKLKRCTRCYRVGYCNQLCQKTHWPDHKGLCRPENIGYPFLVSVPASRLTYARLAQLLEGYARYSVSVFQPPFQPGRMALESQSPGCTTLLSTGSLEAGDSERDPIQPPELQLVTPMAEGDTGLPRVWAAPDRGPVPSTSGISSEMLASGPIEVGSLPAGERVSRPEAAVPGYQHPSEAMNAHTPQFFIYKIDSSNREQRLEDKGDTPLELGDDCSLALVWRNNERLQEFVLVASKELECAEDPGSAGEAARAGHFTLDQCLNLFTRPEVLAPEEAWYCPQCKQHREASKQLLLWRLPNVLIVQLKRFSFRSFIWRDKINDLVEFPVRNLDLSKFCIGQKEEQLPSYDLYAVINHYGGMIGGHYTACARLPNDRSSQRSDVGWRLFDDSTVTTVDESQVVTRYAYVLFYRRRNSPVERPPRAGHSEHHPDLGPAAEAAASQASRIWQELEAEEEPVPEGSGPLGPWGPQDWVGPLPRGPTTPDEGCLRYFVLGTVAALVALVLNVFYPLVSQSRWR
# Procedure, shortened: (§1)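 Labelling with Biotin-Ahx-Ub-VS (0.5 µM final, 1 h) followed a 3 h triplicate treatment of HEK293T lysate (495 µg per sample, Tris/CHAPS/IGEPAL buffer with protease inhibitors) with fragment at 200 µM or vehicle. Labelled DUBs were NeutrAvidin-enriched, digested with LysC and trypsin, and run by diaPASEF LC-MS/MS. The values, average log2 fragment/vehicle ratios by unpaired t-test, come from global-median-normalised Spectronaut label-free quantities. Proteins with ≥2 unique peptides were used.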
# USP22 = molecular target: T2, USP22 (UniProt Q9UPT9)
# T2 sequence (whole entry): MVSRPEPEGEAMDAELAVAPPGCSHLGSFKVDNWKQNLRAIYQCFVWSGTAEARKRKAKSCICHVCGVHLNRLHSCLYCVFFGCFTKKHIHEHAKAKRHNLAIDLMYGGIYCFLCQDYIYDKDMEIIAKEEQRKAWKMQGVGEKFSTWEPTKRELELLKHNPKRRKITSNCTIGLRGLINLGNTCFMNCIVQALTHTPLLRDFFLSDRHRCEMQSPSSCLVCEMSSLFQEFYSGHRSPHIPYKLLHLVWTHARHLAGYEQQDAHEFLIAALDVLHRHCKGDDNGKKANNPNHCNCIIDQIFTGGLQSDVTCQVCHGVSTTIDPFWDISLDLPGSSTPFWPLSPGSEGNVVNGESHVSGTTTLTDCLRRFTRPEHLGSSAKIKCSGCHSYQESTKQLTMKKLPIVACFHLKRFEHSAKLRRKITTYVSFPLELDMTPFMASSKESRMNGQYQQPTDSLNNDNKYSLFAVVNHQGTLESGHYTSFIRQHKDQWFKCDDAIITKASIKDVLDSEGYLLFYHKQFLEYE
# Procedure, shortened: as §1
# USP24 = USP24 (UniProt Q9UPU5)
# USP24, sequence (Q9UPU5 whole entry): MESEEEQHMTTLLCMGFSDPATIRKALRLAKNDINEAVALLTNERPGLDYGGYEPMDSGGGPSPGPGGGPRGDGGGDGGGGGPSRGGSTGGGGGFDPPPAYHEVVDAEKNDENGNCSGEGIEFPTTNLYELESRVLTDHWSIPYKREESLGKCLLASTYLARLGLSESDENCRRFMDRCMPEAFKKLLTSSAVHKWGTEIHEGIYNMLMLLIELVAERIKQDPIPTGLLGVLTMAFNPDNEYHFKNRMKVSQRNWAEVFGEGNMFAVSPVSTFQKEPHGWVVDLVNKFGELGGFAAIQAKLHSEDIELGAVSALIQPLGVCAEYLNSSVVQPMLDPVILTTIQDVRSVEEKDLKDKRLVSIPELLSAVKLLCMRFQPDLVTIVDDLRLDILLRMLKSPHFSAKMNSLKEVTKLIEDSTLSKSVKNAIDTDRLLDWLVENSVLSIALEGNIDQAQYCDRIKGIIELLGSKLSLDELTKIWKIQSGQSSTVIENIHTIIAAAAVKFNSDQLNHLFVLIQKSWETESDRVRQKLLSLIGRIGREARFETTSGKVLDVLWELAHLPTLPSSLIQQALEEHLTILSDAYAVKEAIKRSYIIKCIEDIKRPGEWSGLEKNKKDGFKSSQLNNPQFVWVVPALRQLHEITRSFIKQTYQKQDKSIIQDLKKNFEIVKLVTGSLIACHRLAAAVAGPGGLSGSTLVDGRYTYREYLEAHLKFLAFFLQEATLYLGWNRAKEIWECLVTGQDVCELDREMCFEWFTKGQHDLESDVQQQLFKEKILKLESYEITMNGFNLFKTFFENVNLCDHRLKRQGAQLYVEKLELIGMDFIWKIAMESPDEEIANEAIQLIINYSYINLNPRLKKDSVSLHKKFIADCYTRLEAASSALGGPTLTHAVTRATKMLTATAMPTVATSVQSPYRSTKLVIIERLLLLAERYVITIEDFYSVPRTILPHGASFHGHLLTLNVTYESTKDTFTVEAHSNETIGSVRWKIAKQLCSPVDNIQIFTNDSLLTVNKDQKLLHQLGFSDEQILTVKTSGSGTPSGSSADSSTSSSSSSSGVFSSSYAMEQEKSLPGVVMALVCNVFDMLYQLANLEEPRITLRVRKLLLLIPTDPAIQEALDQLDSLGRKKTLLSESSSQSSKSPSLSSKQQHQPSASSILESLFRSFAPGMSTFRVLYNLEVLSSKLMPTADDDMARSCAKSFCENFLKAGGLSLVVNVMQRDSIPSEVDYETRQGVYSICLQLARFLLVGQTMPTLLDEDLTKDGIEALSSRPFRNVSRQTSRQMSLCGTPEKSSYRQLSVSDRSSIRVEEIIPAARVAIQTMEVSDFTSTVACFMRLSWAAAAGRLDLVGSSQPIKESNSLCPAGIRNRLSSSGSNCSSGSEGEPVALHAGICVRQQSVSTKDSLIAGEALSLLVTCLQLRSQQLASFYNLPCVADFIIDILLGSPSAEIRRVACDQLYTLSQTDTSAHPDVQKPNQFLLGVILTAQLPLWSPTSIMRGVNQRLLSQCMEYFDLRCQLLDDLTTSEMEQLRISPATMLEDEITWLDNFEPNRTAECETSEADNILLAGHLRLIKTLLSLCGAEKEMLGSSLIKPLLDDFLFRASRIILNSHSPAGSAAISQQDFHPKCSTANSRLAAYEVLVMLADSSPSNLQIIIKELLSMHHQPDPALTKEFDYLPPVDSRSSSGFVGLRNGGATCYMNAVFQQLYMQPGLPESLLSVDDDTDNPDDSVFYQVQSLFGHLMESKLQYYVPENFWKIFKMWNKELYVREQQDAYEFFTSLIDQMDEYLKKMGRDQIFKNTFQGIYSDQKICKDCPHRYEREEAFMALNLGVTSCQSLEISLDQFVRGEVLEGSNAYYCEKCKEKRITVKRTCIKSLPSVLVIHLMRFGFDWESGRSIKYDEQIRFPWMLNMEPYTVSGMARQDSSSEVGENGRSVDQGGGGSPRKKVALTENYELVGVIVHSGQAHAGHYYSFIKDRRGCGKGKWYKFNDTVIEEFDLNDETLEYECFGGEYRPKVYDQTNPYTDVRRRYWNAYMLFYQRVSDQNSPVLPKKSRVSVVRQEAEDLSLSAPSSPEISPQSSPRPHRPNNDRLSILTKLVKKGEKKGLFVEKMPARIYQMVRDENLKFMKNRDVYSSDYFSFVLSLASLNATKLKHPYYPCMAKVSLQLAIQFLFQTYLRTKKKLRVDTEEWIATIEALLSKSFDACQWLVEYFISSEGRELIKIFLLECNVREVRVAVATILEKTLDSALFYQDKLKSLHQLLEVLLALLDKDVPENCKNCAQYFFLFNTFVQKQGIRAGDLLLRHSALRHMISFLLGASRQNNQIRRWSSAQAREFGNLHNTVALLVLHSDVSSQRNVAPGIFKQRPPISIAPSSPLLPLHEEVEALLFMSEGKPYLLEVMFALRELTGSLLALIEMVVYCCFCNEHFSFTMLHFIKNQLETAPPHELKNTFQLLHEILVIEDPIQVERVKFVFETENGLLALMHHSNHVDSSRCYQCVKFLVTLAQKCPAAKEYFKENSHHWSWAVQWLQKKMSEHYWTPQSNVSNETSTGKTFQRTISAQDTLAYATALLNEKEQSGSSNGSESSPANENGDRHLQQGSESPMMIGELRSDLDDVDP
# Procedure, shortened: as §1
# USP25 = molecular target: T3, USP25 (UniProt Q9UHP3)
# T3 sequence (whole entry): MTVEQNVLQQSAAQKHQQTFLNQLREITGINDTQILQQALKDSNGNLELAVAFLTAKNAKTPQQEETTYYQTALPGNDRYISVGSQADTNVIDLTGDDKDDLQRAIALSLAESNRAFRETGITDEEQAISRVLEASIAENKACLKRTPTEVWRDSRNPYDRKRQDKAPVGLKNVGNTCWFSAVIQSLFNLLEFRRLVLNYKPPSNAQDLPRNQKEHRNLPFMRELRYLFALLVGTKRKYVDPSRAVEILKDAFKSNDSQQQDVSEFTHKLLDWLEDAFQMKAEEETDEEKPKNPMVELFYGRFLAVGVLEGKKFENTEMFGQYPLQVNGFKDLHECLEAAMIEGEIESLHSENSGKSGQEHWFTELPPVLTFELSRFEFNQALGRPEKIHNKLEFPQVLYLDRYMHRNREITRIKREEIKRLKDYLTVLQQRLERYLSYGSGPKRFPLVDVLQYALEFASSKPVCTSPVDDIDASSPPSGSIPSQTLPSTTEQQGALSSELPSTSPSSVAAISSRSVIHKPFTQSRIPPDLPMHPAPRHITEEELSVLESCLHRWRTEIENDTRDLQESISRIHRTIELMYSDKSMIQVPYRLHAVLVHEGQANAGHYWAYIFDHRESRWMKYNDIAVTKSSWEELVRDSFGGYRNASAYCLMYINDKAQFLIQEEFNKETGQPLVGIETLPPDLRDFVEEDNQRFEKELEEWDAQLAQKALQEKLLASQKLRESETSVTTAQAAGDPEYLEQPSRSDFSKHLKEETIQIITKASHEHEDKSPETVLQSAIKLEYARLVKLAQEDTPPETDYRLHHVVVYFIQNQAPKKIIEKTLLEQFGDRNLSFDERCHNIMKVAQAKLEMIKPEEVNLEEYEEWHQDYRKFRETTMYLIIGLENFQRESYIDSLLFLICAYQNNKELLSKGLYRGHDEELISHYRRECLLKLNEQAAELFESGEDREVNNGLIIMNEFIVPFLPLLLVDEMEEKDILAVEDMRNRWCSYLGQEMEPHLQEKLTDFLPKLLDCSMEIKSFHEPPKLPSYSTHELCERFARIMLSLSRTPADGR
# Procedure, shortened: as §1
# USP28 = molecular target: T4, USP28 (UniProt Q96RU2)
# T4 sequence (whole entry): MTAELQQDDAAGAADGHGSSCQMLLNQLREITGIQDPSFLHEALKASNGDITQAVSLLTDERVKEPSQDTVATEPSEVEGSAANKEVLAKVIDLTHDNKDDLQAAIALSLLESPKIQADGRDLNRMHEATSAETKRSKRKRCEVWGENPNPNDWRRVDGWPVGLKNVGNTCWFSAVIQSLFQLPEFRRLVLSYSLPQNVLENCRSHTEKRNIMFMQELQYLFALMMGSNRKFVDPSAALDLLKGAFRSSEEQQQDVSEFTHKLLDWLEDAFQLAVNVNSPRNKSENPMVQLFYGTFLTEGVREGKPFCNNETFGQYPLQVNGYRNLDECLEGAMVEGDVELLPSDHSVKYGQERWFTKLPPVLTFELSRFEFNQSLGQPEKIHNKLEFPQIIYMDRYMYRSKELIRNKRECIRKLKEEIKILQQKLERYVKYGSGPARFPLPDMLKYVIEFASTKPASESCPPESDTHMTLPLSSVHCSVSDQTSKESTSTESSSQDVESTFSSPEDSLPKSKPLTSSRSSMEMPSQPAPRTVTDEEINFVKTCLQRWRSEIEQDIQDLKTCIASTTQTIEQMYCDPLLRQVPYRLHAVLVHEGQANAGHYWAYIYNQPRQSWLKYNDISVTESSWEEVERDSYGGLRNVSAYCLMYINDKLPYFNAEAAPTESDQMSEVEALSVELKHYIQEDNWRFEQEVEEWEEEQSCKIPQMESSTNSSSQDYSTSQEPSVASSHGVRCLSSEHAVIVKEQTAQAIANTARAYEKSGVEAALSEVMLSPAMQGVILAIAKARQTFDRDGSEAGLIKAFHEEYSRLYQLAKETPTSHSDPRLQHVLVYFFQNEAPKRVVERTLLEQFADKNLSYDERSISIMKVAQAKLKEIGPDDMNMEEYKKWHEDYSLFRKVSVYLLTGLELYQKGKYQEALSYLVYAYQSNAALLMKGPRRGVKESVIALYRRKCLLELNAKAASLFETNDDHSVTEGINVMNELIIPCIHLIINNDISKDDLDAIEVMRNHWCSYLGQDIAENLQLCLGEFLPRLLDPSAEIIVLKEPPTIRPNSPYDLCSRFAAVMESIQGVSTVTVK
# Procedure, shortened: as §1
structure (smiles),measurement,setting,value
COc1cc(Cl)c(C)cc1NC(=O)CCl,log2 ratio of Biotin-Ahx-Ub-VS probe labelling,USP19,-0.357
same,log2 ratio of Biotin-Ahx-Ub-VS probe labelling,USP22,-0.0389
same,log2 ratio of Biotin-Ahx-Ub-VS probe labelling,USP24,-1.3 (active)
same,log2 ratio of Biotin-Ahx-Ub-VS probe labelling,USP25,-0.839
same,log2 ratio of Biotin-Ahx-Ub-VS probe labelling,USP28,-0.742
